Molecules are shown by their SMILES. In all, about 400,000 compounds went through this assay and about 2,100 (0.53%) were called active. Another 14% or so got no clear call; they are omitted. No rule for the calls is given here. For the sample, actives were picked, then their nearest neighbours and some compounds at random.

Sequence of Ataxin-2 (Homo sapiens) (Q99700 whole entry): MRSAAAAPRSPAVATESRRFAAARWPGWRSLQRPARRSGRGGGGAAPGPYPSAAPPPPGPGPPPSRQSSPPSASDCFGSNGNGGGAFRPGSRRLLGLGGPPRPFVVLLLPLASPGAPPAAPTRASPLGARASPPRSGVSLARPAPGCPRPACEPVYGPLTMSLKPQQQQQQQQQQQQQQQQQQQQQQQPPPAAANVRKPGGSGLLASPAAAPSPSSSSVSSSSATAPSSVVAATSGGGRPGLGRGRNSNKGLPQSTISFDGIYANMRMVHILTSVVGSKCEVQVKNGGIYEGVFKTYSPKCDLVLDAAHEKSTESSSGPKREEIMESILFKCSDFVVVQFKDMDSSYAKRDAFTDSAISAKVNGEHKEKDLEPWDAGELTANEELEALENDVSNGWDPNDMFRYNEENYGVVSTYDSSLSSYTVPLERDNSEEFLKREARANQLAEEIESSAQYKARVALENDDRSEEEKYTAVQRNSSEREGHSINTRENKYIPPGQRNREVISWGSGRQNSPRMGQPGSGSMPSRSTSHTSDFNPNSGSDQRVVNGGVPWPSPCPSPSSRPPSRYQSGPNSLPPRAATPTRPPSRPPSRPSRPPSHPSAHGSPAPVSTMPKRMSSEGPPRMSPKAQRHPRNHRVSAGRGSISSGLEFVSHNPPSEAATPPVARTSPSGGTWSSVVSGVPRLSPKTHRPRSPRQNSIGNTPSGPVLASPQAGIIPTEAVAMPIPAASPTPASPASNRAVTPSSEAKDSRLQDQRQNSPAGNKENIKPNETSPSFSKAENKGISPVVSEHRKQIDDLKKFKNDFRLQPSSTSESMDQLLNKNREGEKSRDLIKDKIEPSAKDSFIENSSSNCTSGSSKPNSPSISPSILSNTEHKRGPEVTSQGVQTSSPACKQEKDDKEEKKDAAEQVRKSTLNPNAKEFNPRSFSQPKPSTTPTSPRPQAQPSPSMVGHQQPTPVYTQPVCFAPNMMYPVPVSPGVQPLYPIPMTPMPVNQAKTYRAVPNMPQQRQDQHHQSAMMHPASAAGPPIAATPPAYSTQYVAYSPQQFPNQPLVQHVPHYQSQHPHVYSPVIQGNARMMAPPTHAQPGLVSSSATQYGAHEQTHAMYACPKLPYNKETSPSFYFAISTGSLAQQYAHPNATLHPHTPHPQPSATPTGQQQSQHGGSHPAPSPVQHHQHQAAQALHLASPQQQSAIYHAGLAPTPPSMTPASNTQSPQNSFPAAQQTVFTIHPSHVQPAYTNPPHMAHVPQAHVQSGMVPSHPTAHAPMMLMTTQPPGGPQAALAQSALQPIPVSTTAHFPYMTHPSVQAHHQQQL

The test concerns the target Ataxin-2 (Homo sapiens) (UniProt Q99700). Put plainly: qHTS for Inhibitors of ATXN expression. Format: functional. Background: qHTS replaces the single test concentration by a dilution series.
For the molecule `CNC(=O)c1cc2c(=O)n3cccc(C)c3nc2n(C(C)C)c1=N`, the Potency entry is “inactive”. Regarding `CN=C(S)N1N=C(c2ccc(C)cc2)CC1c1ccc(N(C)C)cc1` (centres undefined), the Potency result is “inactive”. Turning to `CCCCC(=O)NC(c1ccco1)c1cc(Cl)c2cccnc2c1O` (centres undefined), the Potency result is “inactive”. The value for `CCN(CC)CCCC(C)n1c2nc(=O)[nH]c(=O)c-2nc2cc(Cl)ccc21` (centres undefined) was “inactive”.

`CN1C(=O)/C(=N\C2CCCCC2)c2c3ccccc3c(O)c3cccc1c23`: the Potency result is “inactive”. To `CCOC(=O)c1cc2c(=O)n3ccccc3nc2n(Cc2ccco2)/c1=N\C(=O)c1ccc(C)c(C)c1` belongs “inactive”; to `Cc1cc(C(=O)Nc2ccc(S(=O)(=O)N3CCOCC3)cc2)c(C)o1`, “inactive”.

For `Cc1nc2c(S(=O)(=O)c3ccccc3)cnn2c(C)c1C`, the Potency result is “inactive”. Regarding `COc1ccc(CNC(=O)C(C#N)c2nc3ccccc3nc2N2CCCC2)cc1` (centres undefined), the Potency result was “inactive”.

As to `CC(OC(=O)C1COc2ccccc2O1)C(=O)c1ccccc1` (centres undefined), the Potency entry is “inactive”.

For `CC(=O)Nc1cccc(NC(=O)CSc2ncc(C(=O)Nc3ccccc3)c(=O)n2C)c1`, the Potency is 39.8 µM (active). To `CC1=CC(C)(C)N2C(=O)/C(=N/c3ccc(O)cc3)c3cccc1c32` belongs 31.6 µM (active). For the molecule `COc1cc([N+](=O)[O-])cc(/C=C2/SC(=S)N(Cc3ccccc3)C2=O)c1O`, the Potency was 20 µM (active). The value for `O=C(N/N=C\c1c(O)ccc2ccccc12)c1ccc(S(=O)(=O)N2CCCCC2)cc1` was “inactive”. To `COc1ccc(NC(=O)N(C)C[C@H]2Oc3c(NC(=O)c4nc5ccccc5s4)cccc3C(=O)N([C@@H](C)CO)C[C@H]2C)cc1` belongs 39.8 µM (active); to `CCOc1ccc2nc(NCCCNS(=O)(=O)c3ccc(C)cc3)c(C#N)cc2c1`, “inactive”. To `COCc1cc(C)nc2sc(C(=O)Nc3nccs3)c(N)c12` belongs “inactive”; to `Cc1ccc(C2=NN=C(c3ccccc3)c3ncccc3N2)cc1`, “inactive”.

Regarding `Cc1cccc(N2CCN(C(S)=Nc3ccc4nc(N5CCN(C)CC5)cc(C)c4c3)CC2C)c1` (centres undefined), the Potency was 39.8 µM (active). To `CCOC(=O)c1cc2c(=O)n3ccccc3nc2n(Cc2ccco2)/c1=N\C(=O)c1c(F)cccc1Cl` belongs “inactive”; to `O=C(c1ccccc1)c1ccc2nc(-c3ccco3)c(-c3ccco3)nc2c1`, “inactive”. The value for `O=C(Oc1cc2oc(=O)cc(-c3ccccc3)c2cc1Cl)C1CCCCC1` was “inactive”; that for `CCOc1ccc(N2C(=O)/C(=C\NNc3nnc(C)c(O)n3)c3ccccc3C2=O)cc1` was “inactive”. Take `CC(C)C(=O)NNC(=O)CSc1nnc(-c2ccccc2)c(-c2ccccc2)n1`: the Potency entry was “inactive”. Consider `Cc1ccc2[nH]c3ccccc3c(=O)c2c1`, for which the Potency result was “inactive”. To `CCN(CCCn1c(=S)[nH]c2ccc(N3CCOCC3)cc2c1=O)c1ccccc1` belongs “inactive”. With `Cc1cc(C(=O)Nc2ccc(Cl)c(S(=O)(=O)N3CCOCC3)c2)c2ccccc2n1`, the Potency result is “inactive”. The value for `O=C1NC(c2ccco2)Nc2sc3c(c21)CCN(Cc1ccccc1)C3` (centres undefined) was “inactive”; that for `CCn1c(=N)c(C(=O)NC2CCCCC2)cc2c(=O)n3cccc(C)c3nc21` was “inactive”. To `O=c1cc(C(Cl)(Cl)Cl)oc2c1ccc1ccccc12` belongs 35.5 µM (active); to `C/C(=N\NC(=O)CC#N)c1cc2ccc(O)cc2oc1=O`, “inactive”. To `Cc1ccc(NC(=O)c2sc3nc(C)cc(C)c3c2N)cc1` belongs “inactive”. Turning to `CCOc1ccccc1NC(=O)Cn1ncc2ccc([N+](=O)[O-])cc21`, the Potency entry was “inactive”. The value for `Cc1ccc(NC(=O)CN(C)C(=O)COC(=O)c2nccnc2N)cc1` was “inactive”; that for `Nc1ccc(-c2nc(-c3ccccc3)nc3ccccc23)cc1` was “inactive”; that for `C[C@@H](NC(=O)c1[nH]cnc1C(=O)N[C@@H](Cc1ccccc1)C(=O)OC(C)(C)C)c1ccccc1` was 35.5 µM (active). To `COc1cc(/C=C2\C(=N)N3N=C(S(C)(=O)=O)SC3=NC2=O)ccc1OCCOc1ccccc1C` belongs “inactive”; to `O=C(Nc1cccnc1)Nc1cccc(F)c1`, “inactive”; to `O=C(Cc1ccc(Br)cc1)N(Cc1ccccc1)c1ccccn1`, “inactive”.

As to `Cc1ccc2sc(N(CCCN(C)C)C(=O)c3ccc(S(=O)(=O)N(C)C4CCCCC4)cc3)nc2c1C`, the Potency was 25.1 µM (active). To `CSCC(=O)Nc1cc(C)on1` belongs “inactive”; to `Cc1cc(NC(=O)Cn2cc([N+](=O)[O-])cn2)n(Cc2ccc(F)cc2)n1`, “inactive”; to `Cc1ccc(NC2=C(Cl)C(=O)c3ccccc3C2=O)cc1`, 28.2 µM (active).

In the case of `CCc1ccccc1N(CC(=O)NC(C)(C)CC)C(=O)CCC(=O)Nc1nccs1`, the Potency entry was “inactive”. To `Cc1ccc(Cn2ncn(-c3ccccc3)c2=O)cc1` belongs “inactive”; to `COc1cc(/C=C/c2ccc3cccc(OC)c3n2)c(OC(C)=O)c([N+](=O)[O-])c1`, 35.5 µM (active); to `COC(=O)Cc1c(C)c2c(O)cc(C)cc2oc1=O`, “inactive”. To `COc1cc(C(=O)OC(C)C(=O)NC(=O)NC2CCCCC2)ccc1OC(F)F` (centres undefined) belongs “inactive”; to `CCn1c(=N)c(C(=O)NC2CCCC2)cc2c(=O)n3ccccc3nc21`, “inactive”. For the molecule `COC(=O)C1=C(C)N(Cc2ccccc2)C(NCc2ccccc2)=N[C@H]1c1cccc(C(F)(F)F)c1`, the Potency is 35.5 µM (active). The value for `COc1cc(-c2nc3ccccn3c2/N=C/c2cccc(OC)c2O)ccc1O` was “inactive”. The value for `O=C(CNC(=O)c1ccccc1Br)N/N=C/c1ccccc1O` was “inactive”; that for `Nc1c(C(=O)NCc2ccco2)c2nc3ccccc3nc2n1CCc1ccc(F)cc1` was “inactive”; that for `CCc1cccc(NC(=O)C2CCN(c3ncnc4sc(C)c(C)c34)CC2)c1` was 33.6 µM (active). The value for `COc1ccc2oc(=O)c(-c3nnc(N)s3)cc2c1` was “inactive”; that for `Clc1ccc(-n2c(-c3cccc(Br)c3)nc3nc4ccccc4nc32)cc1` was “inactive”.

Take `Cc1csc(SCC(=O)Nc2ccccc2[N+](=O)[O-])n1`: the Potency entry was “inactive”. To `CC(C)Nc1ccc(Nc2ccnc3cc4ccccc4cc23)cc1` belongs 31.6 µM (active).

Take `CN(C)c1ccc(N=Nc2ccc(S(=O)(=O)O)cc2)c2ccccc12`: the Potency is 25.1 µM (active). The value for `COc1ccccc1/C=C/C=C1\Oc2c(ccc(O)c2CN(C)C)C1=O` was “inactive”; that for `CN1C(=O)/C(=N\CCc2ccccc2)c2c3ccccc3c(O)c3cccc1c23` was “inactive”; that for `COC(=O)c1cc2c(ccn2C)n1C` was “inactive”. The value for `Cc1cnc(-n2ncc(C(=O)N3CCN(C(C)C)CC3)c2-c2ccco2)nc1-c1ccc(F)cc1` was “inactive”; that for `Cc1c(CC(=O)N2CCN(C(=O)C3COc4ccccc4O3)CC2)c(=O)oc2c(C)c(O)ccc12` (centres undefined) was “inactive”. For `Cc1ccc(-n2c(C)cc(C(=O)COc3cccnc3[N+](=O)[O-])c2C)cc1`, the Potency entry was “inactive”. The value for `Cc1c(NC(=O)CCC2CCCCC2)cc(C(=O)N2CCOCC2)cc1[N+](=O)[O-]` was “inactive”. On to `O=c1oc2ccc3ccccc3c2cc1-c1nc2ccccc2o1`, for which the Potency result is “inactive”. The value for `CCC1CCCCN1CCCNC(=O)c1[nH]c2ccccc2c1Sc1ccc(Cl)cc1` (centres undefined) was 39.8 µM (active); that for `COc1ccc(CCN2C(=O)CS/C2=N/NC(=O)c2ccccc2F)cc1OC` was “inactive”; that for `CC1=NN2C(=N)/C(=C\c3cc(C)n(-c4cccc(C)c4)c3C)C(=O)N=C2S1` was “inactive”. The value for `CCNc1nc(-c2sc(NC(=O)C(C)(C)C)nc2C)c(-n2cc(-c3ccccc3)nn2)s1` was 15.8 µM (active). In the case of `CC1CCN(S(=O)(=O)c2ccc(NC(=O)CN3CCCC3)cc2)CC1`, the Potency entry is “inactive”.

Turning to `COc1ccc(S(=O)(=O)N2CCOCC2)cc1NC(=O)COc1cccnc1[N+](=O)[O-]`, the Potency result was “inactive”. For `CCN1/C(=C/C=C/c2oc3ccc(-c4ccccc4)cc3[n+]2CC)Oc2ccc(-c3ccccc3)cc21`, the Potency was 29.9 µM (active). Turning to `COC(=O)c1cccc(OCCCN2CCC(C(O)(c3ccccc3)c3ccccc3)CC2)c1`, the Potency was 35.5 µM (active). The value for `COc1ccc(CCn2c(=S)[nH]c3ccc(N4CCOCC4)cc3c2=O)cc1OC` was “inactive”. With `Cn1c(=O)n(Cc2ccc(Br)cc2)c2ccccc21`, the Potency result was “inactive”.

Turning to `O=C(O)c1ccccc1-c1ccc(C=c2sc3nc4cc(Br)cnc4n3c2=O)o1`, the Potency result was “inactive”.

Consider `CCN(CC)CCOc1ccc2c(c1)C(=NNC(=O)c1ccccn1)c1cc(OCCN(CC)CC)ccc1-2`, for which the Potency is 39.8 µM (active). The value for `CCn1cc(CN2CCCC(CNS(=O)(=O)c3cccc4cccnc34)C2)cn1` (centres undefined) was 3.16 µM (active); that for `O=C(N=Nc1c(O)n(Cc2ccccc2)c2ccccc12)c1cc2ccccc2cc1O` was 39.8 µM (active); that for `CCn1nc(NC(=O)C(C)(C)C)c2cc3cccc(C)c3nc21` was “inactive”.

Take `O=C(Nc1ccc(C(F)(F)F)cc1)c1cc(S(=O)(=O)NC2CCCCCC2)ccc1F`: the Potency was 35.5 µM (active). The value for `CCc1nnc(N/C=C2/C(=O)N(c3ccc(Cl)cn3)C(=O)c3ccccc32)s1` was “inactive”; that for `COc1cccc(N/C=C/C(=O)c2ccc(Cl)cc2)c1` was “inactive”. For `COCCCn1c(=O)/c(=C\c2ccc(OC(F)F)c(OC)c2)s/c1=C(/C#N)C(N)=O`, the Potency entry was “inactive”. To `CCC(=O)Nc1cccc(C2=NN(c3ccccc3)C(c3ccc(OC)cc3)C2)c1` (centres undefined) belongs “inactive”; to `Cc1ccc(C(=O)N/C(=C/c2ccc(-c3ccc([N+](=O)[O-])cc3)o2)C(=O)NCCCN(C)C)cc1`, “inactive”.

Regarding `Cc1ccc(-c2nc(C[S+]([O-])CC(=O)NCCN3CCCCCC3)c(C)o2)cc1` (centres undefined), the Potency result was “inactive”. `NS(=O)(=O)c1ccc(N2N=C(c3ccc(Br)cc3)CC2c2ccc(F)cc2)cc1` (centres undefined): the Potency result was “inactive”.

Turning to `CCCCOCCCNC(=O)C[C@@H]1C[C@@]2(C(=O)OC)CCCCC=C2N(Cc2cccc3ccccc23)C1=O`, the Potency is 28.2 µM (active). On to `CCN(CC)S(=O)(=O)c1cc([N+](=O)[O-])ccc1NNC(=O)Nc1ccc(Cl)c(Cl)c1`, for which the Potency was 39.8 µM (active). To `COc1ccccc1OCCCCN1CCCCC1` belongs “inactive”; to `CCOC(=O)C1CCN(C(=O)Nc2ccc3nc(-c4ccco4)c(-c4ccco4)nc3c2)CC1`, “inactive”; to `Cc1ccc(-c2nc(C[S+]([O-])CC(=O)NC3CC3)c(C)o2)cc1` (centres undefined), “inactive”. To `COC(=O)C(=C/C(C)=C/c1cccnc1)C(=O)OC` belongs 22.4 µM (active). To `N=c1c(C(=O)NCc2ccc(F)cc2)cc2c(=O)n3ccccc3nc2n1Cc1cccnc1` belongs “inactive”.

With `COc1ccc(CCC(=O)OCC(=O)Nc2ccc(OC)c(OC)c2)cc1OC`, the Potency result was “inactive”. The value for `COCc1cc(C)nc2sc(C(=O)Nc3ccc(OC(F)(F)F)cc3)c(N)c12` was “inactive”.

The values are drawn from ChEMBL document CHEMBL1201862, “PubChem BioAssay data set” (2004).
